Experimental data published in PubChem BioAssay (Tox21).
Results filed as inconclusive are left out. A structure can be active in one record and inactive in another. Active and inactive are the calls of the source. Unless noted, the call rests on the fitted dose curve; in most records, active means well fitted curve in the direction sought with a large enough effect in the repeat runs; inconclusive means weak or mixed curves; inactive means no such curve, though single readings can be large; an effect the other way counts as inactive or inconclusive.

Tests used:
[1] = qHTS assay to identify small molecule agonists of the estrogen receptor alpha (ER-alpha) signaling pathway in the presence of an antagonist - cell viability counter screen (AID 1259386);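 further: cells exposed to compounds for 22 h at 37 °C before the viability read; nearly all actives have a fitted effect of over 30% in size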; further: potency means the concentration at half of the fitted maximal effect; on activity change, negative = cytotoxicity: series mostly up to about 92 µM
How it was run: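 Cells are starved of estrogens for 5 days in charcoal-stripped serum, seeded for 24hr and co-treated with ICI-182,780 (10.0nM final) and test compounds. After 22hr at 37C, viability is read as CellTiter-Fluor fluorescence.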

[2] = target: Progesterone receptor (Homo sapiens) (UniProt P06401); assay: qHTS assay to identify small molecule agonists of the progesterone receptor (PR) signaling pathway (AID 1346784; calls by dose curve; further: nearly all actives have a fitted effect of over 30% in size)
Sequence of Progesterone receptor (Homo sapiens) (P06401 whole entry, looked up): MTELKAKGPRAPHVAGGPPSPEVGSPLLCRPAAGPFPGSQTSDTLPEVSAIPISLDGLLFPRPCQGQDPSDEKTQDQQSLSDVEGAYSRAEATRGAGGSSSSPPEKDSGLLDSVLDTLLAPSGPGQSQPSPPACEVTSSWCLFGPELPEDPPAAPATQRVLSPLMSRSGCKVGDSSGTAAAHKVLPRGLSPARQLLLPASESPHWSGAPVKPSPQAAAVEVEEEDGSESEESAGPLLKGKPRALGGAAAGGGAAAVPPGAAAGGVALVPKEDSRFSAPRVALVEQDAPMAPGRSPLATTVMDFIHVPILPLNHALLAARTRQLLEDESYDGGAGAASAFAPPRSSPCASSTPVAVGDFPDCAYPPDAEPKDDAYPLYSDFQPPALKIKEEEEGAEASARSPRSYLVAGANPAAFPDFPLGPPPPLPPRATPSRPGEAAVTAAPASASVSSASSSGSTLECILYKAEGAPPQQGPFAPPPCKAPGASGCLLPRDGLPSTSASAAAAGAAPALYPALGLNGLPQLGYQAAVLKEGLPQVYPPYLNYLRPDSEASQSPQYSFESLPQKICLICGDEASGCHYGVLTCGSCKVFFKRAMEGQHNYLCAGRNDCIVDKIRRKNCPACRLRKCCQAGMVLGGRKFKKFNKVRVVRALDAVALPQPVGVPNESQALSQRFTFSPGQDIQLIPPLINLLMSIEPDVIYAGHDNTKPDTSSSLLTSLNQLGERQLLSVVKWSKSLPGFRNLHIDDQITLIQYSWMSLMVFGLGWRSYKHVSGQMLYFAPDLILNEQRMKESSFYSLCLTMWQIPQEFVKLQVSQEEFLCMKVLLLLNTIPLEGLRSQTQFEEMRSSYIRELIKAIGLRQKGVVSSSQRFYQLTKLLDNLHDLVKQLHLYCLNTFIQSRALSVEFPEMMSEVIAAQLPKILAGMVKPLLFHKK
How it was run: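 The screen uses PR-UAS-bla HEK 293T cells in charcoal-stripped serum (2%). Compounds are applied for 16 hr at 37C after a 6 hr pre-incubation, and reporter activity is detected with a FRET beta-lactamase substrate after 2 hr at room temperature.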

[3] = target: Progesterone receptor (Homo sapiens) (UniProt P06401); assay: qHTS assay to identify small molecule antagonists of the progesterone receptor (PR) signaling pathway (AID 1346795; active means well fitted inhibition curve with a large enough effect in the signal ratio in the repeat runs, not every such curve was filed as active; the % refers to the signal ratio)
How it was run: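 After 6 hr plating at 37C in 2% stripped-serum medium, PR-UAS-bla HEK293T cells got compounds, then 1 nM R5020. Sixteen hours later, LiveBLAzer substrate was applied for 2 hr at room temperature and fluorescence was recorded.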

[4] = qHTS assay to identify small molecule antagonists of the progesterone receptor (PR) signaling pathway - cell viability counter screen (AID 1346798); further: series mostly up to about 92 µM; nearly all actives have a fitted effect of over 50% in size
How it was run: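 Viability was determined by ATP-based luminescence (CellTiter-Glo) in PR-UAS-bla HEK293T cells cultured in 2% charcoal-stripped serum and incubated 16 hr with compounds under R5020 stimulation.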

[5] = qHTS assay to identify small molecule agonists of the progesterone receptor (PR) signaling pathway - cell viability counter screen (AID 1346799; calls by dose curve; further: nearly all actives have a fitted effect of over 45% in size)
How it was run: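 Viability was scored by ATP luminescence (CellTiter-Glo, 30 min, room temperature) in the same wells used for the reporter readout, after 16 hr compound exposure of PR-UAS-bla HEK293T cells.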

[6] = qHTS assay to identify small molecule antagonists of the TGF-beta/Smad signaling pathway - cell viability counter screen (AID 1346824); further: nearly all actives have a fitted effect of over 50% in size
How it was run: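 SBE-bla HEK 293T cells, incubated overnight, then compound plus 0.25 ng/mL TGF-beta1 (stock added) for 5 hr at 37 C. Viability was read in the same wells by CellTiter-Glo luminescence after 30 min at room temperature.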

[7] = qHTS assay to identify small molecule agonists of the TGF-beta/Smad signaling pathway - cell viability counter screen (AID 1346829); further: top concentration of the series differs between compounds; nearly all actives have a fitted effect of over 45% in size
How it was run: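 Here the cytotoxicity of library compounds is measured in SBE-bla HEK 293T cells treated for 5 hr, using CellTiter-Glo added to wells already read for the beta-lactamase reporter.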

[8] = qHTS assay to identify small molecule agonists of the TGF-beta/Smad signaling pathway (AID 1346859; active means well fitted activation curve with a large enough effect in the signal ratio in the repeat runs, not every such curve was filed as active; the % refers to the signal ratio; further: series mostly up to about 77 µM)
How it was run: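 Dual-wavelength fluorescence (460/530 nm emission) quantified beta-lactamase expression under the Smad binding element in HEK 293T cells following 5 hr compound treatment at 37 C.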

[9] = target: Thyrotropin-releasing hormone receptor (Homo sapiens) (UniProt P34981); assay: qHTS assay to identify small molecule antagonists of the thyrotropin-releasing hormone receptor (TRHR) signaling pathway (AID 1346877; active means well fitted inhibition curve with a large enough effect in the repeat runs, not every such curve was filed as active; further: series mostly up to about 51 µM)
Sequence of Thyrotropin-releasing hormone receptor (Homo sapiens) (P34981 whole entry, looked up): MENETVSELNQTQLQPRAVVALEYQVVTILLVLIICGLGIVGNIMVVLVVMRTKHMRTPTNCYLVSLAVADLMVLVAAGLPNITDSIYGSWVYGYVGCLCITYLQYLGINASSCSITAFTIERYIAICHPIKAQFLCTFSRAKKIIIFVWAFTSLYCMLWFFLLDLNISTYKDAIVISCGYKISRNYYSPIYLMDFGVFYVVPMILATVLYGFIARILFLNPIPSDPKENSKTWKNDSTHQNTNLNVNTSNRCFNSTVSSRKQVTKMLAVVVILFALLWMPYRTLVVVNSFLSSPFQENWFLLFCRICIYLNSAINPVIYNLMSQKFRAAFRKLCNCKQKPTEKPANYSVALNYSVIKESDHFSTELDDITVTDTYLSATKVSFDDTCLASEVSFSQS
How it was run: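 Cells (TRHR-HEK293) are plated and kept 18 h at 37 °C/5% CO2. A calcium-sensitive dye is added for 2 h, compound follows for 5 min at room temperature, and TRH is then given at 1 nM final.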

[10] = target: Thyrotropin-releasing hormone receptor (Homo sapiens) (UniProt P34981); assay: qHTS assay to identify small molecule agonists of the thyrotropin-releasing hormone receptor (TRHR) signaling pathway (AID 1346891; calls by dose curve;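 further: HEK293 cells expressing TRHR with calcium dye readout; series mostly up to about 58 µM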)
How it was run: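 Kinetic fluorescence (3 min, 1 s intervals) reported intracellular calcium after compound transfer onto TRHR-Hek293 cells pre-loaded with dye for 2 h at 37 °C.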

[11] = Human pregnane X receptor (PXR) small molecule agonists, qHTS cell viability counter screen (AID 1346977); further: nearly all actives have a fitted effect of over 50% in size; further: potency means the concentration at half of the fitted maximal effect
How it was run: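 HepG2 cells stably carrying the PXR-Luc reporter are cultured with 5% charcoal-stripped FBS and treated with compounds for 24hr. CellTiter-Fluor is added at 23hr and fluorescence is read after 1hr.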

[12] = Caspase-3/7 induction in HepG2 cells by small molecules, qHTS assay (AID 1346978); further: nearly all actives have a fitted effect of over 15% in size
How it was run: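 Wild-type HepG2 cells, 2,000/well, settled 5 hr at 37 C and 5% CO2, then compound-treated for 17 hr; caspase-3/7 activity read by luminescent Caspase-Glo 3/7 after 30 min at room temperature.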

[13] = Caspase-3/7 induction in CHO-K1 cells by small molecules, qHTS cell viability counter screen (AID 1346979); further: nearly all actives have a fitted effect of over 35% in size; further: potency means the concentration at half of the fitted maximal effect
How it was run: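 Seeding: 1,500 CHO-K1 cells/well. Rest: 5hr, 37C. Treatment: compounds in DMSO, 16hr. Read: CellTiter-Fluor, 1hr, fluorescence.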

[14] = Caspase-3/7 induction in CHO-K1 cells by small molecules, qHTS assay (AID 1346980); further: nearly all actives have a fitted effect of over 15% in size
How it was run: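 Wild-type CHO-K1 cells exposed to compounds for 17hr at 37 C, 5% CO2. Caspase-3/7 activity then measured by Caspase-Glo 3/7 luminescence after 30min at room temperature.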

[15] = target: Nuclear receptor subfamily 1 group I member 2 (Homo sapiens) (UniProt O75469); assay: Human pregnane X receptor (PXR) small molecule agonists, qHTS assay (AID 1346982); further: nearly all actives have a fitted effect of over 35% in size; further: potency means the concentration at half of the fitted maximal effect
Sequence of Nuclear receptor subfamily 1 group I member 2 (Homo sapiens) (O75469 whole entry, looked up): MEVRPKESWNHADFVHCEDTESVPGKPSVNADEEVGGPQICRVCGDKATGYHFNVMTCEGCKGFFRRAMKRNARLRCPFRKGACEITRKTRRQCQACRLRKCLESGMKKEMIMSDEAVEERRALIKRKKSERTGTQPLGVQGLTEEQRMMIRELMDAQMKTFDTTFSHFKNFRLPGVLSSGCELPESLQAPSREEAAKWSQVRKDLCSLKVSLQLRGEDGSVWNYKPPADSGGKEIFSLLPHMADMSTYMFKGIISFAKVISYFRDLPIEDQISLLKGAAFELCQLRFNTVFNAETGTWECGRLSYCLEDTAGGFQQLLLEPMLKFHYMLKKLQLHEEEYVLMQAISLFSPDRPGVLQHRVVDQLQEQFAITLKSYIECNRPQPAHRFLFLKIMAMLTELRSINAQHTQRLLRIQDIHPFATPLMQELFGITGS
How it was run: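 Agonist mode qHTS: PXR-Luc HepG2 cells plated 5 hr before DMSO-dissolved compounds were pinned in, cultured 24 hr at 37 C, 5% CO2; ONE-Glo luminescence readout.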

[16] = target: Cytochrome P450 2D6 (Homo sapiens) (UniProt P10635); assay: Cytochrome P450 Family 2 Subfamily D Member 6 (CYP2D6) small molecule antagonists: luciferase reporter qHTS assay (AID 1671196); further: nearly all actives have a fitted effect of over 50% in size; further: potency means the concentration at half of the fitted maximal effect; on activity change, negative = inhibition: series mostly up to about 120 µM
Sequence of Cytochrome P450 2D6 (Homo sapiens) (P10635 whole entry, looked up): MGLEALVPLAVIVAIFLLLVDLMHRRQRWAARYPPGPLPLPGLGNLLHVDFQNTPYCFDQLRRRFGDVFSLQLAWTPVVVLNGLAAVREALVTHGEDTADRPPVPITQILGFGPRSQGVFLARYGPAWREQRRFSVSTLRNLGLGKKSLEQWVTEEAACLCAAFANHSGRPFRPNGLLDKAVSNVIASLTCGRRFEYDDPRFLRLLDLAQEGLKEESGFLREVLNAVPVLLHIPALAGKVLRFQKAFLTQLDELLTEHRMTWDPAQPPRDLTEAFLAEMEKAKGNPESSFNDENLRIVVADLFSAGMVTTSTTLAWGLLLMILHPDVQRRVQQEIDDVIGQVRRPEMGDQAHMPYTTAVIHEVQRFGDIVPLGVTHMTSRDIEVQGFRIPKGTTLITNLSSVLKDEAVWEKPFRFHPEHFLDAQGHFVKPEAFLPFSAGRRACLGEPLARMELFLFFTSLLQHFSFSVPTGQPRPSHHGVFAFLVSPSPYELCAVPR
How it was run: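 P450-Glo format: CYP2D6 converts a proluciferin substrate to luciferin in an NADPH-driven reaction lasting 1 h at room temperature. Light output, proportional to CYP2D6 activity, reflects interference by test chemicals.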

[17] = Caspase-3/7 induction in HepG2 cells by small molecules, qHTS cell viability counter screen (AID 1346981); further: nearly all actives have a fitted effect of over 30% in size; further: potency means the concentration at half of the fitted maximal effect; on activity change, negative = cytotoxicity: series mostly up to about 92 µM
How it was run: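 Steps: seed 2,000 HepG2 cells per well; incubate 5 hr at 37 C; pin-add compounds in DMSO; incubate 16 hr; add CellTiter-Fluor; after 1 hr at 37 C and 5% CO2, read fluorescence.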

[18] = target: Nuclear receptor subfamily 1 group I member 2 (Homo sapiens) (UniProt O75469); assay: CYP3A4 induction through human pregnane X receptor (PXR) by small molecules, qHTS assay (AID 1346984); further: nearly all actives have a fitted effect of over 40% in size
How it was run: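 Steps: seed DPX-2 cells, 5 hr at 37C; pin-transfer compounds; 24 hr at 37C; add Luciferin-IPA (3uM final), 3 hr at 37C; add One-Glo, 30 min RT; read luminescence.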

[19] = target: Nuclear receptor subfamily 1 group I member 2 (Homo sapiens) (UniProt O75469); assay: Human pregnane X receptor (PXR) activation by small molecules, qHTS assay (AID 1346985); further: nearly all actives have a fitted effect of over 40% in size
How it was run: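 DPX-2 cells (HepG2 co-transfected with a PXR response element and a CYP3A4-promoter luciferase construct) were seeded at 2,000 per well, rested 5 hr at 37C, then exposed to DMSO-dissolved compounds for 24 hr. Activation was read as luciferase luminescence.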

[20] = target: Nuclear receptor subfamily 1 group I member 2 (Rattus norvegicus) (UniProt Q9R1A7); assay: Rat pregnane X receptor (rPXR) activation by small molecules, qHTS assay (AID 1346983); conditions: rPXR luciferase reporter cells, One-Glo luminescence, 24 h; max activation: stronger effect = higher value; further: nearly all actives have a fitted effect of over 20% in size
Sequence of Nuclear receptor subfamily 1 group I member 2 (Rattus norvegicus) (Q9R1A7 whole entry, looked up): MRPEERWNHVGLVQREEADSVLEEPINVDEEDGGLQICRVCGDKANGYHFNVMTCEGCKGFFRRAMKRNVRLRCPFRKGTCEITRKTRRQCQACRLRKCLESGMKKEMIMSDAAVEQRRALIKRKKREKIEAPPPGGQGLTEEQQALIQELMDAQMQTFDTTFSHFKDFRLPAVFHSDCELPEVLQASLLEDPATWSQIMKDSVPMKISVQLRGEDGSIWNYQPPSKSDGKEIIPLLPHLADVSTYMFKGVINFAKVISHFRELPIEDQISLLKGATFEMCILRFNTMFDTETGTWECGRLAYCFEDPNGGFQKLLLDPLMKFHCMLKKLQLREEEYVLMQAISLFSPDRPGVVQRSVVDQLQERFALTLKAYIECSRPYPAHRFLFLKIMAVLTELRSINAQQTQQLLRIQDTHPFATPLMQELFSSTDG
How it was run: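 Cell-based rPXR activation assay: rPXR cells, 2,000 per well, rested 5hr at 37 C, then exposed to compounds in DMSO for 24 hr at 37 C. Luciferase activity read by One-Glo luminescence after 30 min at room temperature.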
On the % scale 0 is the no-effect control and ±100 the full control effect.

CC1=C(C=O)C(C)(C)CCC1
active: Potency [15] 27.3 µM
inactive: Potency [1] | Potency [2] | Potency [3] | Potency [4] | Potency [5] | outcome [6] | outcome [7] | outcome [8] | outcome [9] | Potency [10] | Potency [11] | Potency [12] | Potency [13] | outcome [14] | Potency [16]

Cc1nc2ccccc2s1
inactive: Potency [1] | Potency [2] | Potency [3] | Potency [4] | Potency [5] | outcome [6] | outcome [7] | outcome [8] | Potency [11] | Potency [12] | Potency [13] | outcome [14] | Potency [17] | Potency [15] | Potency [16]

C=CC(=C)CCCC(C)(C)OC(C)=O
inactive: Potency [1] | Potency [2] | Potency [3] | Potency [4] | Potency [5] | outcome [6] | outcome [7] | Potency [10] | Potency [11] | Potency [12] | Potency [13] | outcome [14] | Potency [15] | Potency [16]

CC(C)CCCCCCOC(=O)CCCCC(=O)OCCCCCCC(C)C
inactive: Potency [1] | Potency [2] | Potency [3] | Potency [4] | Potency [5] | outcome [6] | outcome [7] | Potency [11] | Potency [12] | Potency [13] | outcome [14] | Potency [17] | Potency [15] | Potency [16]

CN1C(=O)CC(C)(c2ccccc2)C1=O (stereo not drawn)
inactive: Potency [1] | Potency [2] | Potency [3] | Potency [4] | Potency [5] | outcome [6] | outcome [7] | outcome [8] | outcome [9] | Potency [10] | Potency [11] | Potency [12] | Potency [13] | outcome [14] | Potency [17]

CCCCC(CC)CNCC(CC)CCCC (stereo not drawn)
active: Potency [16] 0.199 µM
inactive: Potency [1] | Potency [2] | Potency [3] | Potency [4] | Potency [5] | outcome [6] | outcome [8] | Potency [10] | Potency [11] | Potency [12] | Potency [13] | outcome [14] | Potency [17] | Potency [15]

Cc1cc(O)c(C(C)C)cc1Cl
inactive: Potency [1] | Potency [2] | Potency [3] | Potency [4] | Potency [5] | outcome [6] | outcome [9] | Potency [10] | Potency [11] | Potency [12] | Potency [13] | outcome [14] | Potency [17] | Potency [15] | Potency [18] | Potency [19]
63.3 µM (active) and inactive: Potency [16]

COc1ccccc1N=Nc1c(S(=O)(=O)O)cc2cc(S(=O)(=O)O)cc(NC(C)=O)c2c1O
inactive: Potency [2] | Potency [3] | Potency [4] | Potency [5] | outcome [6] | outcome [7] | outcome [8] | outcome [9] | Potency [10] | Potency [12] | outcome [14] | Potency [15]
active: Potency [1] 22.9 µM | Potency [11] 22.9 µM | Potency [13] 25.7 µM | Potency [17] 25.7 µM | Potency [16] 33.5 µM

CC1CN(c2cc3c(cc2F)c(=O)c(C(=O)O)cn3-c2ccc(F)cc2F)CCN1 (stereo not drawn)
inactive: activity change, negative = cytotoxicity [1] -5.19% [at 8.39 µM] | activation [2] -0.275% [at 8.39 µM] | activity change, negative = inhibition [3] 4.51% [at 8.39 µM] | activity change, negative = cytotoxicity [4] 0.324% [at 8.39 µM] | activity change, negative = cytotoxicity [5] -0.292% [at 8.39 µM] | viability change, negative = cytotoxic [6] -5.24% [at 6.97 µM] | activation [8] -2.82% [at 6.97 µM] | activity, negative = inhibition [9] 2.02% [at 4.65 µM] | activation [10] 0% [at 5.23 µM] | activity change, negative = cytotoxicity [11] -4.03% [at 8.39 µM] | caspase activation [12] -0.856% [at 8.39 µM] | activity change, negative = cytotoxicity [13] -1.36% [at 8.39 µM] | caspase-3/7 activation [14] -0.241% [at 8.39 µM] | activity change, negative = cytotoxicity [17] -2.3% [at 8.39 µM] | activation [15] -2.46% [at 8.39 µM] | activity change, negative = inhibition [16] -0.211% [at 10.5 µM]

OCC1CC=CCC1 (stereo not drawn)
inactive: Potency [1] | Potency [2] | Potency [3] | Potency [4] | Potency [5] | outcome [6] | outcome [7] | outcome [8] | Potency [11] | Potency [12] | Potency [13] | outcome [14] | Potency [17] | Potency [16]

CCOC(=O)c1ccccc1OC
inactive: Potency [1] | Potency [2] | Potency [3] | Potency [4] | Potency [5] | outcome [6] | outcome [7] | outcome [8] | outcome [9] | Potency [10] | Potency [11] | Potency [12] | Potency [13] | outcome [14] | Potency [16]

COc1cc2[nH]c(=O)[nH]c(=O)c2cc1OC
inactive: Potency [1] | Potency [2] | Potency [3] | Potency [4] | Potency [5] | outcome [6] | outcome [7] | outcome [8] | outcome [9] | Potency [10] | Potency [11] | Potency [12] | Potency [13] | outcome [14] | Potency [17] | Potency [15] | max activation [20] -3.43% | Potency [18] | Potency [19] | Potency [16]

O=C1NCCN1
inactive: Potency [1] | Potency [2] | Potency [3] | Potency [4] | Potency [5] | outcome [6] | outcome [8] | Potency [11] | Potency [12] | Potency [13] | outcome [14] | Potency [17] | Potency [15]
active: Potency [16] 21.5 µM

CC1(C)C(=O)N(Br)C(=O)N1Cl
inactive: Potency [1] | Potency [2] | Potency [3] | Potency [4] | Potency [5] | outcome [6] | outcome [7] | outcome [8] | Potency [10] | Potency [11] | Potency [12] | Potency [13] | outcome [14] | Potency [17] | Potency [16]

CN1Cc2cc(C(=O)N3CCC(C4CCNCC4)CC3)ccc2N[C@@H](CC(=O)O)C1=O
inactive: Potency [1] | Potency [2] | Potency [3] | Potency [4] | Potency [5] | outcome [6] | outcome [7] | outcome [8] | outcome [9] | Potency [10] | Potency [11] | Potency [12] | Potency [13] | outcome [14] | Potency [17] | Potency [16]
